Source: PubChem (several laboratories)
Tat export inh: inhibitors of E. coli Tat protein transport; hit rate 0.036% among 340,000; E. coli MC4100 TorA-mCherry Tat export, fluorescence; inhibition, % at 10 µM; AID 488895;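 active = mean replicate inhibition at least 50% and at least half of replicates individually reaching 50%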;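 note: exported cargo escapes ClpAP degradation while cytoplasmic cargo is degraded and loses fluorescence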
phage Ecoli inh: E. coli growth loss with phage present; growth absorbance; inhibition, % at 11.9 µM; hit rate 0.26% among 360,000; in the data active = inhibition above about 11%
E coli growth-1: counter-screen for AddAB inhibitors: E. coli growth inhibition. E. coli V3065 growth, OD600 absorbance, 18 h. inhibition, % at 11.9 µM. hit rate 0.27% among 330,000. AID 449728;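 active = inhibition above the campaign's mean inhibition across all tested compounds plus 3 SD, cut at about 9.9% in these data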;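 note: uninfected addAB+ strain grown without phage in ampicillin broth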
AddAB inh: less growth of phage-infected E. coli with AddAB; E. coli expressing H. pylori AddAB, absorbance growth; inhibition, % at 11.9 µM; hit rate 0.29% among 330,000; AID 435030; in the data active = inhibition above about 12%
E coli growth-2: E. coli growth inhibition | Escherichia coli growth, OD600, 23 h; stronger effect = lower value | OD600 absorbance (no concentration beside the values) | hit rate 0.21% among 330,000;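 active = OD600 absorbance below the run mean of sample wells minus 3.6 SD, in any replicate, cut at about 0.56 in these data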
RecBCD conf: growth loss of phage-infected V66 E. coli, RecBCD confirmation screen. shares compounds with phage Ecoli inh. E. coli V66 + T4 2- phage, growth OD. inhibition, % at 11.9 µM. hit rate 45% among 890;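 active = mean inhibition over triplicates exceeding the hit threshold derived in the original primary screen, cut at about 11% in these data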
Ecoli viability: bacterial viability inhibition counter-screen for RecBCD; shares compounds with phage Ecoli inh; E. coli viability, absorbance (OD) growth; inhibition, % at 11.9 µM; hit rate 29% among 890; AID 651983; in the data active = inhibition above about 20%;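 note: E. coli strain V66 grown with compound alone and no phage infection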
AddAB phage OD: growth loss of phage-infected AddAB E. coli, RecBCD counter-screen. shares compounds with phage Ecoli inh. E. coli expressing H. pylori AddAB + T4 phage, OD growth; gene 2 mutant T4, recBCD-deleted host. inhibition, % at 11.9 µM. hit rate 45% among 890;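 active = mean inhibition above the solvent-only control wells' mean plus 3 SD, cut at about 22% in these data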;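 note: higher means less bacterial growth from phage killing when AddAB is blocked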
A number is an active result; n = inactive; x = no result given. Hits are enriched below; roughly 0.5% of the tested compounds scored in any of these assays.

SMILES | Tat export inh | phage Ecoli inh | E coli growth-1 | AddAB inh | E coli growth-2 | RecBCD conf | Ecoli viability | AddAB phage OD
O=C(N/N=C\C=C\c1ccc([N+](=O)[O-])o1)c1cccs1 | n | 98 | x | x | x | 105 | 107 | 104
COc1cccc(C2c3c(oc4ccccc4c3=O)C(=O)N2CCCN2CCOCC2)c1 (stereo not drawn) | n | 15 | n | n | n | n | n | n
COC(=O)c1ccc(NC(=O)Nc2ccc(F)c(Cl)c2)cc1 | n | 12 | 10 | n | n | n | n | n
Cc1ccc(-c2cnc(C(O)c3cc(F)cc(Cl)c3)[nH]2)cc1 (stereo not drawn) | x | 12 | x | x | x | n | n | n
Cn1cc(CC(=O)N2CCN(c3ccccc3F)CC2)c2ccccc21 | n | 84 | n | n | n | n | n | n
C=CCc1cccc(/C=N/NC(=O)CCCNc2ccc(C)cc2)c1O | n | 12 | n | n | x | n | n | n
Fc1ccccc1CNC(=S)Nc1cccc(C(F)(F)F)c1 | n | 11 | n | n | n | n | n | n
Oc1ccc(CN2CCN(c3ccccc3)CC2)c2cccnc12 | n | x | n | n | n | x | x | x
CN1C(=O)C2C(C1=O)C(c1ccc(F)cc1)N1C(=O)c3ccccc3NC(=O)C21 (stereo not drawn) | x | x | x | x | n | x | x | x
CC(C)CC(CO)N(Cc1ccccc1)S(=O)(=O)N(Cc1ccccc1)C(CO)CC(C)C (stereo not drawn) | x | x | x | x | n | x | x | x
CC1CN=C(N(C)C)N1CCC1CCCC1 (stereo not drawn) | x | x | x | x | n | x | x | x
Cc1ccc(S(=O)(=O)N2CCOCC2)cc1NC(=O)CNCc1ccc(Cl)cc1Cl | n | 12 | n | n | n | n | n | n
O=c1[nH]cc(O)c(=O)[nH]1 | n | n | n | n | n | x | x | x
CCCC[n+]1ccn(-c2nc3ccccc3nc2[N-]S(=O)(=O)c2cccs2)c1 | n | 97 | n | n | n | n | n | n
CC(NC(=O)Nc1nnc(C(F)(F)F)s1)(C(F)(F)F)C(F)(F)F | n | 13 | 11 | n | n | 15 | n | n
Cc1ccc(-c2nc3ccc(Cl)cc3c(=O)n2O)cc1 | n | 11 | n | n | n | n | n | n
CC(C)NC(=O)N(C)CC1Oc2ccc(NS(=O)(=O)c3cccs3)cc2C(=O)N(C(C)CO)CC1C (stereo not drawn) | x | x | x | x | n | x | x | x
Oc1ccc(N=Cc2ccc(O)c(O)c2)cc1 | n | x | n | n | n | x | x | x
COc1ccc(S(=O)(=O)Nc2ccc3c(c2)C(=O)N(C(C)CO)CC(C)C(CN(C)C(=O)Nc2ccc(C(F)(F)F)cc2)O3)cc1 (stereo not drawn) | x | x | x | x | n | x | x | x
O=C(Nc1cccc([N+](=O)[O-])c1)c1ccc([N+](=O)[O-])o1 | x | 20 | x | x | x | 15 | n | 90
O=C(Nc1cccc([N+](=O)[O-])c1)c1ccncc1 | n | n | n | n | n | x | x | x
Cc1ccc(-c2cnc(C(O)c3cc(C)cc(C)c3)[nH]2)cc1 (stereo not drawn) | x | 17 | x | x | x | 11 | n | n
CC(=O)N(C)Cc1ccc(C(=O)CCl)cc1 | n | n | n | n | n | x | x | x
Cc1cc(OC(F)F)ccc1NC(=O)Nc1ccc([N+](=O)[O-])cc1 | n | 13 | n | n | n | n | n | n
COc1ccc2cc(C(=O)C3CCCN(C(=O)c4snnc4C)C3)ccc2c1 (stereo not drawn) | n | n | n | n | n | x | x | x
SMILES | Tat export inh | phage Ecoli inh | E coli growth-1 | AddAB inh | E coli growth-2 | RecBCD conf | Ecoli viability | AddAB phage OD
CC1(C)S[C@@H]2[C@H](NC(=O)[C@H](N)c3ccccc3)C(=O)N2[C@H]1C(=O)OC1OC(=O)c2ccccc21 (stereo partly drawn) | n | 21 | n | n | x | 30 | 53 | n
O=C(N/N=C/c1sc2ccccc2c1O)c1cccc2ccccc12 | n | 13 | n | n | x | n | n | n
O=C(NCc1ccccc1)C1=CC(c2coc3ccccc3c2=O)CC(OCCCCO)O1 (stereo not drawn) | x | x | x | x | n | x | x | x
COc1ccc(-c2ccc(OC)c(C3C4C=CCC[C@@]4(C)C(=O)N3Cc3ccccc3)c2)cc1OC (stereo partly drawn) | x | x | x | x | n | x | x | x
Cc1[nH]c(=O)[nH]c(=O)c1CSc1nnc(C(CC(C)C)NC(=O)OC(C)(C)C)o1 (stereo not drawn) | x | x | x | x | n | x | x | x
Nc1nnc(-c2ccc([N+](=O)[O-])o2)s1 | n | 92 | x | x | 0.069 | 100 | 102 | 100
CN(C)S(=O)(=O)n1cnc(C2C3C(=O)OCC3C[C@]23N=CN(Cc2ccccc2)C3=O)c1 (stereo partly drawn) | x | x | x | x | n | x | x | x
CCn1c(=O)c(C(=O)NCCc2ccc(OC)c(OC)c2)c(O)c2ccccc21 | n | 11 | 9.9 | n | n | n | n | n
O=C(C1=C(c2ccccc2)C(=O)c2ccccc2C1=O)c1ccccc1 | n | 11 | x | x | n | n | n | n
CC(C)CCNC(=S)Nc1ccc(Br)cc1 | n | 11 | n | n | n | n | n | n
CCOC(=O)c1sc(NC(=O)Nc2ccccc2Cl)cc1C | n | n | n | n | n | x | x | x
FC(F)(F)c1cccc(NC(=S)NCc2ccc(Cl)cc2)c1 | n | 13 | n | n | n | n | n | n
Oc1ccc(-c2nc3ccccc3nc2-c2ccccc2)cc1 | n | 33 | n | n | n | n | n | n
O=C(NC(Nc1nc2ccc([N+](=O)[O-])cc2s1)(C(F)(F)F)C(F)(F)F)c1ccccc1Cl | n | 15 | 11 | 14 | n | n | n | n
Cc1ccc(NC(=S)NC(NC(=O)c2ccco2)C(Cl)(Cl)Cl)cc1 (stereo not drawn) | n | 14 | 11 | n | n | n | n | n
O=C(O)CCCCCn1c(SCC(=O)c2ccc(O)c(O)c2)nc2ccsc2c1=O | n | n | n | n | n | x | x | x
CC(=O)N1CCN(c2ccc(NC(=O)C=Cc3ccccc3)cc2)CC1 | x | x | x | x | n | x | x | x
CC(C)C[C@H]1CNC(=S)N1C[C@H]1CCCN1C[C@H](Cc1ccccc1)N1C[C@H](Cc2ccc(O)cc2)N(CC2CCCCC2)C1=S | x | 12 | x | x | x | n | n | n
COC(=O)[C@@]1(Cc2ccc(OC)cc2)C2c3cc(C(=O)N(C)C)n(CCSCCO)c3CC2CN1C(=O)c1ccccc1 (stereo partly drawn) | x | x | x | x | n | x | x | x
CC(C)c1ccc(NC(=O)CSc2nc3ncccc3[nH]2)cc1 | n | n | n | n | n | x | x | x
COC(=O)C(CCSC)NC(=O)Cn1ccc(NC(=O)OCc2ccccc2)nc1=O (stereo not drawn) | x | x | x | x | n | x | x | x
CCN1C(=O)NC(=Cc2ccc(Sc3ccc(C)cc3)o2)C1=O | x | x | x | x | n | x | x | x
CCn1cc(C(=O)NCCc2ccc(Cl)cc2)c(=O)c2ccc(C)nc21 | n | n | x | x | n | x | x | x
CCOC(=O)c1cn(-c2ccc(F)c(F)c2F)c2c(F)c(F)c(F)cc2c1=O | n | n | n | n | n | x | x | x
